# The campaign covered roughly 220,000 compounds. About 770 (0.35%) were called active. Cut-off read from the data, not from the text of the source: active = activation above about 11%; inactive = the rest. The entries come from a sample that favours actives as a whole. Where a SMILES comes first, the peptide text is derived from it. [ ]: non-standard residue; d: D form. ξ: configuration not given here. ξM = CSCCC(N)C(=O)O
# Target: Sphingosine 1-phosphate receptor 4 (Homo sapiens) (UniProt O95977)
# Experiment: activators of human S1P4 receptor – cell-based, primary screen (AID 1509);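 note: 0% = DMSO vehicle and 100% = reference agonist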
# Details: S1P4-expressing cell line, agonist reporter assay; at 4.98 µM; stronger effect = higher value
# Sphingosine 1-phosphate receptor 4 (Homo sapiens), sequence (O95977 whole entry, looked up): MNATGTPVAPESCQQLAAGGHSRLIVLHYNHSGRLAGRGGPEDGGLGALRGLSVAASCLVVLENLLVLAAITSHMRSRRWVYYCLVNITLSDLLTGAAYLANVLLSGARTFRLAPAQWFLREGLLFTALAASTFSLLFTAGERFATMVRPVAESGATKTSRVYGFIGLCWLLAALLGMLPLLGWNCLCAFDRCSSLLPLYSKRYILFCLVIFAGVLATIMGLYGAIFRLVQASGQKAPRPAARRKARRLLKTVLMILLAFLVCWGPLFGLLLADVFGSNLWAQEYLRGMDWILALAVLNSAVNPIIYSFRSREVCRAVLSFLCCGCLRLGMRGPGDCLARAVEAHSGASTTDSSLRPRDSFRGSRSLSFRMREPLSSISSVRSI
row,Structure (SMILES),activation
1,Cc1cc(C)nc(N(C#N)CC(=O)Nc2ccccc2)n1,14.7% (active)
2,Cc1ccc(Cn2ccc(NC(=O)c3cc(C(C)C)on3)n2)cc1,-0.1% (inactive)
3,N/C(=N\OC(=O)c1ccc2c(c1)OCO2)c1ccc(Br)cc1,-1.54% (inactive)
4,CC(=O)Nc1ccc(SCC(=O)Nc2ccccc2Oc2ccccc2)cc1,13.2% (active)
5,COc1ccc(CN2CN(C3CCCC3)CSC2=S)cc1,-0.49% (inactive)
6,O=C(CN1CCN(S(=O)(=O)c2ccc(Cl)s2)CC1)NCc1ccc(Cl)cc1,0.73% (inactive)
7,CCCCOc1ccc(-c2nnc(-c3ccco3)o2)cc1,0.55% (inactive)
8,CCOC(=O)/C(C#N)=C/c1ccc(OCC(=O)Nc2ccccc2)c(OC)c1,-0.12% (inactive)
9,N/C(=N\OC(=O)c1ccc([N+](=O)[O-])cc1)c1ccccn1,-0.02% (inactive)
10,CCc1ccc(NC(=O)N[C@H](C(=O)O)C(C)CC)cc1 (some centres not stated),-0.3% (inactive)
11,CCOC(=O)N1CCN(c2c(NCCN3CCN(c4ccccc4F)CC3)c(=O)c2=O)CC1,1.24% (inactive)
12,Cc1cc(C)cc(NC(=O)Cn2cnc3c(nnn3Cc3ccc(F)cc3)c2=O)c1,-0.07% (inactive)
13,Cn1c(=O)c2c(nc(N3CCOCC3)n2CCNC2=NCCC2)n(C)c1=O,-3.47% (inactive)
14,COC(=O)CNC(=O)C(CCSC)NC(C)=O (configuration not stated) (Ac-[ξM]-Gly-OMe),29.1% (active)
15,Cc1ccc(N/C(N)=N/c2nc(C(F)(F)F)cc(C(F)(F)F)n2)cc1,2.06% (inactive)
16,O=C(CCCn1c(SCC(=O)c2ccccc2)nc2ccccc2c1=O)NCC1CCCO1 (configuration not stated),0.54% (inactive)
17,NNC(=O)c1ccc(COCC(F)(F)C(F)F)cc1,-0.58% (inactive)
18,COc1ccc(CCn2c(NN=C3CCCC3)nc3c2c(=O)[nH]c(=O)n3C)cc1,-1.13% (inactive)
19,CSCc1ccc(C(=O)Nc2cc(C)cc(C)c2)cc1,0.79% (inactive)
20,C=CCOc1c(CNn2cn[nH]c2=S)cccc1OC,0.93% (inactive)
21,Cc1ccc(/C=N/NC(=O)Cn2ccc(C(F)(F)F)n2)o1,1.08% (inactive)
22,Cc1c(NC(=O)Nc2ccccc2)cccc1[N+](=O)[O-],1.03% (inactive)
23,CC(C)(C)n1cnnc1Sc1ccc([N+](=O)[O-])cn1,-0.36% (inactive)

row,Structure (SMILES),activation
1,CC(=O)NC(=S)Nc1ccc(NC(=O)c2cccnc2)cc1,-0.19% (inactive)
2,c1ccc2c(c1)OCCOCCOCCO2,0.22% (inactive)
3,COc1ccc(/C=C2\N=C3CCCN3C2=O)cc1,0.59% (inactive)
4,COc1ccc(C(C(=O)NC(C)(C)C)N(C(=O)Cn2nnc3ccccc32)c2ccc(C(C)=O)cc2)cc1O (configuration not stated),0.1% (inactive)
5,O=C(COC(=O)c1ccco1)NCc1ccc(Cl)cc1,0.62% (inactive)
6,Cc1cc(NC(=O)CSc2nnc(Nc3ccccc3F)s2)no1,0.31% (inactive)
7,CNS(=O)(=O)c1ccc(NC(=O)C2CC(=O)N(c3ccc(Cl)cc3)C2)cc1 (configuration not stated),-4.58% (inactive)
8,Cc1cc(C)c(C#N)c(SCC(=O)NN2CC(=O)N(c3ccccc3F)CC2=O)n1,55.1% (active)
9,Cc1cc(C(=O)COC(=O)C2CC2)c(C)n1-c1ccc(F)cc1,1.5% (inactive)
10,O=C(COc1cccc2ccccc12)Nc1cc(S(=O)(=O)N2CCOCC2)ccc1N1CCOCC1,-0.32% (inactive)
11,O=[N+]([O-])c1ccc2[nH]c3c(c2c1)CCCC3O (configuration not stated),0.79% (inactive)
12,CC(=O)Nc1ccc(Nc2c3ccccc3nc3ccccc23)cc1,4.18% (inactive)
13,CCOC(=O)/C=c1\s/c(=C\c2ccc(C#N)cc2)c(=O)n1CC(=O)Nc1cccc(C)c1C,-0.03% (inactive)
14,CCN(CC)S(=O)(=O)c1cccc(-c2n[nH]c(=S)n2/N=C/c2ccc(C(=O)OC)cc2)c1,0.89% (inactive)
15,CCn1nnnc1SCC(=O)c1ccc(C)cc1C,-0.47% (inactive)
16,COc1ccc(-n2c(C)cc(C(=O)CN3C(=O)NC4(CCc5ccccc54)C3=O)c2C)cc1 (configuration not stated),16.1% (active)
17,CC1=CC=CC2=N/C(=N\S(=O)(=O)c3ccc(F)cc3F)c3ccccc3CN12,1.89% (inactive)
18,CCOc1ccc(-c2nnc(-c3ccco3)o2)cc1,13.2% (active)
19,Cc1nn(-c2ccccc2)c(Cl)c1/C=C/C(=O)c1ccc(O)cc1,4.66% (inactive)
20,COc1ccc(N2C(=O)C(Cc3ccccc3)NC2=S)cc1 (configuration not stated),18.3% (active)
21,CC(Oc1ccc(-c2ccccc2)c(F)c1)c1ccn(S(=O)(=O)c2cccc3ccccc23)n1 (configuration not stated),-2.56% (inactive)
22,CC(C)c1ccc(NC(=S)NC2CC3C=CC2C3)cc1 (configuration not stated),-1.16% (inactive)
23,Cc1ccc(/C([O-])=C(/C(=S)NCc2ccco2)[n+]2ccccc2)cc1[N+](=O)[O-],0.47% (inactive)

row,Structure (SMILES),activation
1,O=C(COC(=O)Cc1ccc(F)cc1)Nc1cc(S(=O)(=O)N2CCOCC2)ccc1N1CCCC1,17.3% (active)
2,CC(C)(C)c1ccc(/C=C2\Oc3c(ccc(O)c3CN3CCN(CCO)CC3)C2=O)cc1,0.44% (inactive)
3,Cc1ccc(C(=O)NC(=S)Nc2ccccc2C)cc1,1.14% (inactive)
4,CCn1c(CNC(=O)c2ccco2)nnc1SCC(=O)Nc1cccc(F)c1,1.91% (inactive)
5,Cc1ccc(N2C(=O)C(Cc3ccccc3)NC2=S)cc1 (configuration not stated),-4.7% (inactive)
6,O=C(O)CCn1cc(/C=C/C(=O)c2ccc(Cl)cc2)c(-c2cccc(Br)c2)n1,0.7% (inactive)
7,CCCNC(=O)c1ccccc1NC(=O)CSCc1ccc(OC)cc1,1.75% (inactive)
8,COc1ccccc1C(c1nnnn1C(C)(C)C)N1CCN(Cc2ccccc2)CC1 (configuration not stated),-1.97% (inactive)
9,CCCC(c1nnnn1C(C)(C)C)N1CCN(Cc2ccccc2)CC1 (configuration not stated),0.72% (inactive)
10,Cc1ccc(SCC(=O)Nc2ccc3c(c2)OCCO3)cc1,-0.03% (inactive)
11,O=C(NC1CCCCC1)C1CCCN(S(=O)(=O)c2ccc(Br)s2)C1 (configuration not stated),1.69% (inactive)
12,O=C(/C(=C/c1cccc(Cl)c1)c1nc2ccccc2[nH]1)c1ccccc1,-0.48% (inactive)
13,CC1CN(C(=O)c2ccccc2NS(=O)(=O)c2cccc([N+](=O)[O-])c2)CC(C)O1 (configuration not stated),1.5% (inactive)
14,CCc1ccc(Nc2nnc(SCC(=O)c3ccc4c(c3)NC(=O)CO4)s2)cc1,1.5% (inactive)
15,COc1ccc(C2CC(c3cccs3)=NN2c2ccccc2)cc1 (configuration not stated),11.6% (active)
16,COC(=O)c1c(NC(=O)CN2C(=O)NC(CCc3ccccc3)C2=O)sc2c1CCCCC2 (configuration not stated),0.65% (inactive)
17,O=C(COC(=O)c1ccccc1F)Nc1cc(S(=O)(=O)N2CCOCC2)ccc1N1CCCC1,-0.01% (inactive)
18,CN(C)c1nc(-c2cccnc2)nc(-c2ccc(Cl)cc2)c1C#N,0.37% (inactive)
19,Cc1ccccc1OCCC(=O)OCC(=O)NC(C)c1ccccc1 (configuration not stated),-1.6% (inactive)
20,CC(=O)c1ccc(S(=O)(=O)N2CCN(C(=O)/C=C/c3ccc4ccccc4n3)CC2)cc1,-0.28% (inactive)
21,Cc1noc(C)c1COC(=O)c1cc2ccccc2cc1O,-2.59% (inactive)
22,O=C(NCc1ccccc1)C1CCCN(c2nc3ccsc3c(=O)s2)C1 (configuration not stated),2.93% (inactive)
23,O=C(CC1C(=O)NCCN1CC(c1ccccc1)c1ccccc1)NCCc1cn[nH]c1 (configuration not stated),-1.81% (inactive)

row,Structure (SMILES),activation
1,CNC(=O)c1[nH]cnc1C(=O)N[C@@H](CC(C)C)C(=O)OCc1ccccc1,30.9% (active)
2,Cc1cc(C)c(C#N)c(SCc2ccccc2C(=O)O)n1,0.52% (inactive)
3,CCC1=NN2C(=N)/C(=C/c3cc(C)n(-c4ccccc4)c3C)C(=O)N=C2S1,-0.01% (inactive)
4,Cc1ccsc1/C=N/n1c(=S)[nH]nc(C)c1=O,3.22% (inactive)
5,COc1cccc2c1CCC(NC(C)=O)C2=O (configuration not stated),1.12% (inactive)
6,COC(=O)[C@@H]1CC[C@H](C)[C@@H](c2ccc(C)cc2)N1C(=O)c1ccc(/C=N/O[C@H](C)c2cn([C@@H]3COC[C@H]3O)nn2)cc1,44.7% (active)
7,O=C(NNC(=O)C1C2CCC(C2)C1C(=O)O)c1ccc(Cl)cc1 (configuration not stated),1.68% (inactive)
8,Cc1ccc(NC(=O)Nc2ccccc2)c(Br)c1,19.4% (active)
9,CCCCCNC(=O)c1cccnc1SCC(=O)Nc1ccccc1OC,19.3% (active)
10,COc1ccccc1CNC(=O)CCn1c(=O)sc2ccccc21,-0.92% (inactive)
11,Cc1cc(CNC(=O)c2cccc([N+](=O)[O-])c2)c2ccccc2n1,1.06% (inactive)
12,COc1cccc(CN(C)CC(=O)Nc2ccccc2C(=O)Nc2ccccc2)c1,0.57% (inactive)
13,Cc1ccc(CC(=O)Nc2cccc(C#N)c2)cc1,1.55% (inactive)
14,COc1ccc(S(=O)(=O)NC(C)C)cc1C(=O)NC1CCCCC1,1.54% (inactive)
15,NC(=O)c1ccccc1N=Cc1ccc2ccccc2c1,0.55% (inactive)
16,CCOc1ccc(N2CC(C(=O)N/N=C/c3sccc3C)CC2=O)cc1 (configuration not stated),-0.25% (inactive)
17,O=C(CSc1nnc(C2CC2)n1Cc1ccccc1)Nc1cccnc1Cl,0.19% (inactive)
18,Cc1cc2c(C)nc(N/N=C/c3ccccc3)nc2o1,-1.39% (inactive)
19,CCn1c(CNC(=O)c2ccc(OC)c(OC)c2)nnc1SCC(=O)Nc1ccccc1,21.5% (active)
20,Cc1cc(C)cc(Oc2nc3c(C)cccn3c(=O)c2/C=C(\C#N)C(=O)NC2CCS(=O)(=O)C2)c1 (configuration not stated),2.53% (inactive)
21,CCn1c(N)c(Br)c(=O)[nH]c1=O,0.16% (inactive)
22,N#Cc1c(NC(=O)C2CC(Cl)=CCC2C(=O)O)sc2c1CCCCC2 (configuration not stated),0.41% (inactive)
23,O=C(CSc1nnc(Cc2ccccc2)n1-c1ccccc1)N1CCOCC1,-2.13% (inactive)

# — PubChem BioAssay AID1509 (The Scripps Research Institute Molecular Screening Center, 2009)
